# From PubChem BioAssay (NCATS)
# Unmarked numbers belong to inactive results. Records with an inconclusive call do not appear. The source made the active and inactive calls. Unless noted, calls come from the whole dose curve; as a rule, active = well fitted curve in the direction sought with a large enough effect; inconclusive = small, poorly fitted or top-dose-only effect, or another doubt; inactive = no such curve, though single readings can be large; an effect the other way counts as inactive or inconclusive.
# Columns and labels:
# [1] = target: Lysosomal acid glucosylceramidase (Homo sapiens) (UniProt P04062); experiment: Glucocerebrosidase-p2 (AID 348; in the data active = potency below about 10 µM; note: potency is the fitted concentration of half-maximal effect); conditions: purified GBA, blue fluorogenic substrate, 40 min
# Chain of Lysosomal acid glucosylceramidase (Homo sapiens) (P04062 whole entry, looked up): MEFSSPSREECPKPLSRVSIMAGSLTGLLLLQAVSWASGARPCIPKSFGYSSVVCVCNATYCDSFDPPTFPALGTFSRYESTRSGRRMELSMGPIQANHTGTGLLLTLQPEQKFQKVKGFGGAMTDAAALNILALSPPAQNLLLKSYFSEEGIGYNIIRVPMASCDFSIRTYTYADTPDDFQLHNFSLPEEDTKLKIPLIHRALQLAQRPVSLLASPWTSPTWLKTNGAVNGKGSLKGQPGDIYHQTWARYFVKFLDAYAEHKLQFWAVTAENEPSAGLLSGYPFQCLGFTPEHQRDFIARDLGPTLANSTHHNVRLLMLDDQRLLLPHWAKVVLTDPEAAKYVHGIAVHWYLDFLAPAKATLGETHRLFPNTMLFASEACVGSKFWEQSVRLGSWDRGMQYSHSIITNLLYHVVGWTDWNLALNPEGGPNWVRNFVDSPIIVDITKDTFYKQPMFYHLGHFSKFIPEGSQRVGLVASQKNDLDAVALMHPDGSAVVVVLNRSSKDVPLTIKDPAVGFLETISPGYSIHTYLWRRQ
# Procedure, shortened: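 Compounds titrated from 0.6 nM upwards against 0.2 nM enzyme in pH 5.9 citric acid/KH2PO4, taurocholate, tween-20; blue fluorogenic substrate 80 uM, 40 min room temperature, stopped and read Ex 365/Em 440 for AC50.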
# [2] = AP1 Signaling Pathway (AID 357; active = well fitted curve in either direction with a large enough effect, not every such curve was filed as active; note: % is set by controls: 0 for no effect and ±100 for the full control effect); conditions: ME-180 AP-1-bla reporter, EGF-induced, beta-lactamase ratio, 5 h; at 7.69 µM (top of the series) unless noted
# Procedure, shortened: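 AP-1-bla ME-180 cells with beta-lactamase reporter under AP-1 response element, stimulated with EC50 EGF; compounds titrated, 5 hours at 37 degrees Celsius. CCF4 read at 460/530 nm ratio; positive and negative modulators judged by AC50.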
# [3] = target: Cytochrome P450 1A2 (Homo sapiens) (UniProt P05177); experiment: p450-cyp1a2 (AID 410; calls by dose curve; note: potency is the fitted concentration of half-maximal effect;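 for activity change, negative = inhibition: -100% = full effect of reference inhibitor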); conditions: recombinant CYP1A2, luciferin-ME demethylation, luminescence; series mostly up to 57 µM
# Chain of Cytochrome P450 1A2 (Homo sapiens) (P05177 whole entry, looked up): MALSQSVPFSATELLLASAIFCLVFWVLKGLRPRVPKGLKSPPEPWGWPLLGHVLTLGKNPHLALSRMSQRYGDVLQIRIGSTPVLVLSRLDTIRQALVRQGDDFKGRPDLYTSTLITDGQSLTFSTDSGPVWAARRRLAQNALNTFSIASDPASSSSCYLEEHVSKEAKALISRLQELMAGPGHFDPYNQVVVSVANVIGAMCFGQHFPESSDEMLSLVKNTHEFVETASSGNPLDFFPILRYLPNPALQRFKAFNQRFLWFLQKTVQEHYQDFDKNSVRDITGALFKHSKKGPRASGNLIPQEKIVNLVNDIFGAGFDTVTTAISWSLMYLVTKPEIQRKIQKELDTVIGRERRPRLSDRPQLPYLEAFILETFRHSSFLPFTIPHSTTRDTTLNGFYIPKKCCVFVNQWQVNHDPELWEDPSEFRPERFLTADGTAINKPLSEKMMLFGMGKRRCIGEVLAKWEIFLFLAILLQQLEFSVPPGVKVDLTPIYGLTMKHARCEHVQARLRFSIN
# Procedure, shortened: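 Human CYP1A2 (20nM) demethylated Luciferin-ME at its Km (100uM) in 100mM KPO4. After 10 min compound preincubation, NADPH regeneration ran the reaction 60 min at room temperature. Luciferin was read by luminescence, normalized to 57 uM furafylline.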
# [4] = Stat Signaling Pathway (AID 446; active = well fitted curve in either direction with a large enough effect, not every such curve was filed as active;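 note: ME-180 cervical cancer cells given 40 pM IL-6 alongside compound; SIE-controlled beta-lactamase reporter measured as 460/530 nm FRET emission ratio; % is set by controls: 0 for no effect and ±100 for the full control effect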); conditions: ME-180 SIE beta-lactamase reporter, IL-6 stimulated, 5 h; series mostly up to 7.69 µM
# Procedure, shortened: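 IL-6/STAT signaling read in ME-180 cells via an SIE beta-lactamase reporter. Stimulus was 40 pM IL-6 (its AC50) for 5 hrs, so both activation and inhibition register.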
# [5] = target: Glucocorticoid receptor (Homo sapiens) (UniProt P04150); experiment: GR-EFC Redistribution (AID 451; calls by dose curve; note: potency is the fitted concentration of half-maximal effect); conditions: CHO-K1 GR-EFC translocation, beta-gal luminescence, 2 h
# Chain of Glucocorticoid receptor (Homo sapiens) (P04150 whole entry, looked up, the tested form may be a part): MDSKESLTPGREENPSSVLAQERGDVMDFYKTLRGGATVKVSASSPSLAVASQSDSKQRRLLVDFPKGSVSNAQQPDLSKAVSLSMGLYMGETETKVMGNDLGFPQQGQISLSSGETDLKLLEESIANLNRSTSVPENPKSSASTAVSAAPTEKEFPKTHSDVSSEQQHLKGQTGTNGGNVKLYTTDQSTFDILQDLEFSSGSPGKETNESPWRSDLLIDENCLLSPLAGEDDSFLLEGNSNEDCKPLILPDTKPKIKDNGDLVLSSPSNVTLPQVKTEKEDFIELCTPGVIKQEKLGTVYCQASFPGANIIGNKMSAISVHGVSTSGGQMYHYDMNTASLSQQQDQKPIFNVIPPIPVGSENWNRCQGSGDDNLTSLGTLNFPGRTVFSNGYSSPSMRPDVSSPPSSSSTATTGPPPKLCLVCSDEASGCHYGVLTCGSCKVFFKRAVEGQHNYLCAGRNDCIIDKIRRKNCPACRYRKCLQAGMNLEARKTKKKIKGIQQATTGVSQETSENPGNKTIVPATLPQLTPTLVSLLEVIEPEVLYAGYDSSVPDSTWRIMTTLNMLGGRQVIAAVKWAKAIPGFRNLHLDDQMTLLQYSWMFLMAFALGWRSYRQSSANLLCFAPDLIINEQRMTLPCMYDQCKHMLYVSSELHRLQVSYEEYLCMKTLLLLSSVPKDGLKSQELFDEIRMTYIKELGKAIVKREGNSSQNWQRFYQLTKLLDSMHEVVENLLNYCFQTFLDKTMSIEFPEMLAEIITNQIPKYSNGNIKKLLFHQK
# Procedure, shortened: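 CHO-K1 cells expressing nuclear EA and GR-ED fragments of b-gal; compounds titrated up to 46 uM final, 2 h at 37 C. GR nuclear translocation read as complemented b-gal luminescence after 1 h RT detection.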
# [6] = target: Mitogen-activated protein kinase 10 (Mus musculus) (UniProt Q61831); experiment: JNK3 AlphaScreen Assay (AID 530; active = well fitted curve in either direction with a large enough effect, not every such curve was filed as active;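 note: kinase came from lysate of stimulated human HepG2 cells; signal reports phosphorylation of biotinylated GST-cJun 1-79 at Ser73 with 10 µM ATP; % is set by controls: 0 for no effect and ±100 for the full control effect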); conditions: JNK3 lysate, c-Jun phosphorylation; series mostly up to 57.1 µM
# Procedure, shortened: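 qHTS format: compounds tested as titrations against IL-1beta/TNF-alpha-activated HepG2 lysate JNK3 with biotin-GST-cJun substrate and 10 uM ATP at room temperature. Loss of anti-phospho-cJun AlphaScreen signal indicates inhibition.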
# [7] = target: Cytochrome P450 3A4 (Homo sapiens) (UniProt P08684); experiment: qHTS Assay for Activators of Cytochrome P450 3A4 (AID 885); conditions: recombinant CYP3A4, Luciferin-PPXE luminescence, 60 min; series mostly up to 57.1 µM; note: nearly all actives have a fitted effect of over 65% in size
# Chain of Cytochrome P450 3A4 (Homo sapiens) (P08684 whole entry, looked up): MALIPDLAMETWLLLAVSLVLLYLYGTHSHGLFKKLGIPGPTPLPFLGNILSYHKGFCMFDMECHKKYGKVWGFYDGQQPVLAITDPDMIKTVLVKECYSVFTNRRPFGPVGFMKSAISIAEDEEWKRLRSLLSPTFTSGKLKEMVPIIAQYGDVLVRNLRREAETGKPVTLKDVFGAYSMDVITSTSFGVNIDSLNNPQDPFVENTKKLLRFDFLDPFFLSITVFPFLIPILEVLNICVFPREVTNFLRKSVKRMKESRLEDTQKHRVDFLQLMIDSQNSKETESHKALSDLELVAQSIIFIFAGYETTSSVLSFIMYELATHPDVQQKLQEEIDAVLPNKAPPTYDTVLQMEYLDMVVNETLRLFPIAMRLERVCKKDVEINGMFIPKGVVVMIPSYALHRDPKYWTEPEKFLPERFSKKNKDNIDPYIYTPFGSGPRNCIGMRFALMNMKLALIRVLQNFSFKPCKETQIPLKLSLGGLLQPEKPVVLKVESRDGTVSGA
# Procedure, shortened: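 Quantitative HTS format: compounds preincubated with 20nM human CYP3A4 and Luciferin-PPXE substrate at KM, reaction started by NADPH regeneration, stopped after 60 min, luciferase luminescence read 20 min later.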
# [8] = target: Cytochrome P450 2D6 (Homo sapiens) (UniProt P10635); experiment: qHTS Assay for Inhibitors and Substrates of Cytochrome P450 2D6 (AID 891); conditions: recombinant CYP2D6, luciferin-ME EGE luminescence; series mostly up to 57.1 µM; note: potency is the fitted concentration of half-maximal effect; nearly all actives have a fitted effect of over 60% in size
# Procedure, shortened: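 Human CYP2D6 (5 nM) with 30 uM Luciferin-ME EGE (at Km) in 100 mM KPO4, compound preincubated 10 min, then NADPH regeneration system for 60 min at room temperature. Luciferin read by luminescence; normalized to 1.43 uM quinidine.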
# [9] = target: Dual specificity protein kinase CLK4 (Homo sapiens) (UniProt Q9HAZ1); experiment: qHTS Assay for Inhibitors of CDC-like Kinase 4 (Kinase-Glo Assay) (AID 1770); conditions: recombinant Clk4, Kinase-Glo ATP depletion luminescence; series mostly up to 66.7 µM; note: nearly all actives have a fitted effect of over 65% in size; note: potency is the fitted concentration of half-maximal effect
# Chain of Dual specificity protein kinase CLK4 (Homo sapiens) (Q9HAZ1 whole entry, looked up): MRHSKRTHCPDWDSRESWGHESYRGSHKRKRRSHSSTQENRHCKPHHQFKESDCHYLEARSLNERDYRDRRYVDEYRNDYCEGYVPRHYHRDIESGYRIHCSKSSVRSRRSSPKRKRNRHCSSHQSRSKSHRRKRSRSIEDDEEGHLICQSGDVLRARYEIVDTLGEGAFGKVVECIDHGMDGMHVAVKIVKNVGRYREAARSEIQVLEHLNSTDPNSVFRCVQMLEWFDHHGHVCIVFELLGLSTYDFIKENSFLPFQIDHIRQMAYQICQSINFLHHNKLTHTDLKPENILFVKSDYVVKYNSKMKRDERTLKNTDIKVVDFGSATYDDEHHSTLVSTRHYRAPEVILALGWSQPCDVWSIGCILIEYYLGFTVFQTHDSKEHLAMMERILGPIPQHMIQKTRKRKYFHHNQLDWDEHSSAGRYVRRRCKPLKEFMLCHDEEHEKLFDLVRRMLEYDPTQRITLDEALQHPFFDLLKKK
# Procedure, shortened: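 25 nM Clk4 with 100 uM RS repeat peptide and 1 uM ATP (final) in Tris pH7.5, 10 mM MgCl2, 4.5 h at room temperature. Remaining ATP measured by Kinase-Glo luciferase luminescence.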
# [10] = target: Dual specificity protein kinase CLK4 (Homo sapiens) (UniProt Q9HAZ1); experiment: qHTS Assay for Inhibitors of CDC-like Kinase 4 (ADP-Glo Assay) (AID 1771); conditions: recombinant CLK4, ADP-Glo luminescence; series mostly up to 80 µM; note: nearly all actives have a fitted effect of over 70% in size; note: potency is the fitted concentration of half-maximal effect
# Procedure, shortened: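 Clk4 (25 nM) was incubated 1 hr at room temperature with 100 uM RS repeat peptide and 1 uM ATP in buffer with 2 mM MgCl2, 0.5 mM EGTA, 2.5 mM DTT. ADP formed was quantified by ADP-Glo luminescence.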
# [11] = target: Dual specificity protein kinase CLK4 (Homo sapiens) (UniProt Q9HAZ1); experiment: qHTS Assay for Inhibitors of CDC-like Kinase 4 (ADP-FP Assay) (AID 1795); conditions: Transcreener ADP fluorescence polarization; series mostly up to 50 µM; note: nearly all actives have a fitted effect of over 60% in size; note: potency is the fitted concentration of half-maximal effect
# Procedure, shortened: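 Recombinant Clk4 (6.25 nM) phosphorylated 100 uM RS repeat peptide with 1 uM ATP in 25 mM Tris pH 7.5, 10 mM MgCl2, 0.5 mM EGTA, 2.5 mM DTT, 0.01% Triton X-100 for 1 h. ADP was detected by Transcreener ADP2 competitive fluorescence polarization after 30 min at room temperature.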
# [12] = target: Ubiquitin carboxyl-terminal hydrolase 1 (Homo sapiens) (UniProt O94782); experiment: Inhibitors of USP1/UAF1: Pilot qHTS (AID 504865); conditions: purified USP1/UAF1, Ub-rhodamine cleavage fluorescence; series mostly up to 54.9 µM;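 note: rhodamine fluorescence freed from ubiquitin-rhodamine substrate followed over time; top concentration of the series differs between compounds; % is set by controls: 0 for no effect and ±100 for the full control effect; nearly all actives have a fitted effect of over 35% in size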
# Chain of Ubiquitin carboxyl-terminal hydrolase 1 (Homo sapiens) (O94782 whole entry, looked up): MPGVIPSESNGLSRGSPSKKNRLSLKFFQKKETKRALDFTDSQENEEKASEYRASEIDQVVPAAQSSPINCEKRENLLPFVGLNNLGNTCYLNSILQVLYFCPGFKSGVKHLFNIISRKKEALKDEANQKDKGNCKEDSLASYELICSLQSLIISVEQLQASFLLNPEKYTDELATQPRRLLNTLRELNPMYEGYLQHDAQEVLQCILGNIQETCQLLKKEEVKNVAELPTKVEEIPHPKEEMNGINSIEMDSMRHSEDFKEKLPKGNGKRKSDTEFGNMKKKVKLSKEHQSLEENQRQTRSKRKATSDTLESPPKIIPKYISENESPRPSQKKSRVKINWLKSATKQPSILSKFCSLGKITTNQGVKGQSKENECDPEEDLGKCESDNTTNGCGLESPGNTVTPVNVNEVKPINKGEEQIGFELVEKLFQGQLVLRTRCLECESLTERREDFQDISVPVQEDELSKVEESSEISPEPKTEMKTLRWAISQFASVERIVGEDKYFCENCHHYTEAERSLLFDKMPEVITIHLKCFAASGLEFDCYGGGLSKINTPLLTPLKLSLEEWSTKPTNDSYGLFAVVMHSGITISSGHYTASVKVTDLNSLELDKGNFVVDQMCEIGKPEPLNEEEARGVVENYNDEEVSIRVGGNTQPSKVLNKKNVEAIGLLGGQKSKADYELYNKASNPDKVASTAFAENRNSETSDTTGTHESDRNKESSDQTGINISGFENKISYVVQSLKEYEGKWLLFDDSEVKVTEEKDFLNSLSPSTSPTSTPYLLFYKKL
# Procedure, shortened: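 USP1/UAF1 complex at 1 nM preincubated 15 min at room temperature with compound, then Ub-Rho substrate added at 150 nM final. Fluorescence (480/540 nm) read kinetically in 50 mM HEPES pH 7.8, 0.5 mM EDTA, 1 mM TCEP, 0.1 mg/ml BSA, 0.01% Tween-20.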
# [13] = NFAT Signaling Pathway (AID 444; active = well fitted curve in either direction with a large enough effect, not every such curve was filed as active;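 note: carbachol stimulus at about its EC50 of 1 µM final; % is set by controls: 0 for no effect and ±100 for the full control effect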); conditions: Jurkat NFAT-bla M1, carbachol, beta-lactamase ratio, 5 h; at 7.69 µM (top of the series) unless noted
# Procedure, shortened: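 Jurkat cells with NFAT-driven β-lactamase reporter and co-expressed M1 receptor, stimulated with carbachol (final 1 uM, ~EC50), compound titration, 5 h at 37 °C. CCF4 loaded 1 h at RT; 460/530 nm ratio gave %activity and AC50.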
# [14] = target: Glucocorticoid receptor (Homo sapiens) (UniProt P04150); experiment: GR-GFP Redistribution (AID 450;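 active = compounds whose dose series gives a full or clear partial fitted curve of increased nuclear translocation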; note: potency is the fitted concentration of half-maximal effect); conditions: U2OS GR-GFP nuclear translocation, laser cytometry, 2 h
# [15] = target: 3',5'-cyclic-AMP phosphodiesterase 4B (Homo sapiens) (UniProt Q07343); experiment: qHTS Assay for Inhibitors of PDE-IV (AID 607; active = well fitted activation curve with a large enough effect in the main read-out, with a control signal flat, not every such curve was filed as active; note: potency is the fitted concentration of half-maximal effect); conditions: HEK293 ACTOne CNG channel cells, membrane potential fluorescence; series mostly up to 22.9 µM
# Chain of 3',5'-cyclic-AMP phosphodiesterase 4B (Homo sapiens) (Q07343 whole entry, looked up): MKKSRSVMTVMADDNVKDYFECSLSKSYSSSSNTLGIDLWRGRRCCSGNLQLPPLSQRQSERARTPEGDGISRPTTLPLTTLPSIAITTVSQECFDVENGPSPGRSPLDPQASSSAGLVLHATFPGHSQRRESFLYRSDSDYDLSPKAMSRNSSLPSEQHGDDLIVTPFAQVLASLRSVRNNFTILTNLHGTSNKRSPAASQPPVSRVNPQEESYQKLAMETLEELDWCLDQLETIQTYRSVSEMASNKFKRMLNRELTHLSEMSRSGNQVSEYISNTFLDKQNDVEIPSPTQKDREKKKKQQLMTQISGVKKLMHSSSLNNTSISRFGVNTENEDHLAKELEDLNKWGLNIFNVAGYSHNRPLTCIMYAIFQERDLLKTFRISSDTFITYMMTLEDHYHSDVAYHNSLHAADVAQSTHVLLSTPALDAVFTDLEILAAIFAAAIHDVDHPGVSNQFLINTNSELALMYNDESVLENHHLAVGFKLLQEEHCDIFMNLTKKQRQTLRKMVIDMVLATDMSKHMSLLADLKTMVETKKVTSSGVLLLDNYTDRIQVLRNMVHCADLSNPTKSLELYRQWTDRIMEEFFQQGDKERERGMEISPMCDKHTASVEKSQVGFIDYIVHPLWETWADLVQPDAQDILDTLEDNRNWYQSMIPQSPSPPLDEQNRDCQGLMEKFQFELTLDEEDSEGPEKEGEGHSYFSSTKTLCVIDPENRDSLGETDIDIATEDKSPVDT
# Procedure, shortened: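 Live HEK293 cells with a modified cyclic nucleotide-gated (CNG) channel report intracellular cAMP via membrane-potential dye fluorescence (ex 535/em 590 nm). Endogenous PDE-IV was targeted. Compounds were tested at up to 22.9 uM final; RO 20-1724 100 uM served as control.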
# [16] = target: Cytochrome P450 3A4 (Homo sapiens) (UniProt P08684); experiment: qHTS Assay for Inhibitors and Substrates of Cytochrome P450 3A4 (AID 884); conditions: recombinant CYP3A4, Luciferin-PPXE luminescence; series mostly up to 57.1 µM; note: potency is the fitted concentration of half-maximal effect; nearly all actives have a fitted effect of over 50% in size
# Procedure, shortened: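 20 nM human CYP3A4 with 25 uM Luciferin-PPXE (at KM) in 200 mM KPO4, preincubated 10 min with compound; NADPH regeneration started a 60 min RT reaction. Luciferin detected by luminescence, normalized to 57 uM ketoconazole as full inhibition.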
# [17] = target: Cytochrome P450 2C19 (Homo sapiens) (UniProt P33261); experiment: qHTS Assay for Inhibitors and Substrates of Cytochrome P450 2C19 (AID 899); conditions: recombinant CYP2C19, luciferin-H EGE luminescence; series mostly up to 57.1 µM; note: potency is the fitted concentration of half-maximal effect; nearly all actives have a fitted effect of over 60% in size
# Chain of Cytochrome P450 2C19 (Homo sapiens) (P33261 whole entry, looked up): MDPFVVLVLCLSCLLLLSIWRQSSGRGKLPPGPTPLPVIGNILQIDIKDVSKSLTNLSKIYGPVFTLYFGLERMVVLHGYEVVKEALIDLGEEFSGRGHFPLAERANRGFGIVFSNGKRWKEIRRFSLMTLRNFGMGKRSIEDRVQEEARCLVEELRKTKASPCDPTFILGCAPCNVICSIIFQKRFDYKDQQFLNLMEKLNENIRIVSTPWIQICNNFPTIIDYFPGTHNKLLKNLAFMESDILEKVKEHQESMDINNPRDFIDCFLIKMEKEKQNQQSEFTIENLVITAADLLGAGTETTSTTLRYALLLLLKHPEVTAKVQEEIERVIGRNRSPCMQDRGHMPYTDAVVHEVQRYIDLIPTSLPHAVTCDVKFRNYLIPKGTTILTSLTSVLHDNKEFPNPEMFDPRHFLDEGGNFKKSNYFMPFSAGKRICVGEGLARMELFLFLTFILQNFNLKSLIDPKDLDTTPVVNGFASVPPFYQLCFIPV
# Procedure, shortened: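 5 nM human CYP2C19 with 10uM Luciferin-H EGE (at KM) in 50mM KPO4, compound preincubated 10 min at 37C, then NADPH regeneration for 60 min at 37C. Luciferin read by luminescence after detection reagent; normalized to 57uM ketoconazole as full inhibition.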
# [18] = qHTS Assay for Identification of Small Molecule Agonists for Hypoxia Response Element Signaling Pathway (AID 914; active = well fitted activation curve with a large enough effect in the signal ratio, with a control signal flat, not every such curve was filed as active; the % refers to the signal ratio; note: % of control where 0% means no effect); conditions: ME-180 (cervical carcinoma) HRE-bla reporter, beta-lactamase ratio, CoCl2, 17 h; activation: hits give high values
# Procedure, shortened: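 HRE-bla ME-180 assay for agonist-like enhancement of an EC50 CoCl2 stimulus: 17 h at 37 degrees Celsius, CCF4 for 2.5 h, ratiometric 460/530 nm signal converted to %Activity and fitted to AC50.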
Structure (SMILES),Potency [1] [µM],"activity change, negative = inhibition [2] [%]",Potency [3],outcome [4],Potency [5] [µM],Potency [6],outcome [7],Potency [8],Potency [9],Potency [10],Potency [11],Potency [12],"activity change, negative = inhibition [13] [%]",Potency [14] [µM],Potency [15],Potency [16],Potency [17],activation [18] [%]
COc1ccccc1CNc1ncncc1-c1ccc2c(c1)OCO2,> 11.4,-21.5,0.158 µM (active),inactive,> 46,inactive,inactive,2.51 µM (active),2.24 µM (active),2 µM (active),1 µM (active),inactive,,,,,,
COc1ccc(Oc2ncc3nc(-c4cccc(C#N)c4)c(=O)n(Cc4cccc(OC)c4)c3n2)cc1,> 11.4,7.45,inactive,inactive,> 46,inactive,inactive,,inactive,inactive,inactive,inactive,-6.12,> 9.22,inactive,2 µM (active),,
COc1ccc(-n2c(=O)c(CCc3ccccc3)nc3cnc(OC)nc32)cc1,> 11.4,-14.2,15.8 µM (active),inactive,> 46,inactive,inactive,,inactive,inactive,inactive,inactive,0.705,> 9.22,2 µM (active),,6.31 µM (active),-18.9
